Data from PubChem BioAssay (NCI).
About 83,000 compounds went through this panel and 20% of them were active in at least one assay; those are over-represented in the sample as a whole.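 For each line, cells grew in 96-well plates with the test compound present at a single concentration for 48 hours.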 Activity calls are given as the source filed them. How the source made its calls: active means growth percent below 10; inactive means the rest.

Key:
Experiment in all cases: NCI-60 one-dose screen, 48 h (100 = growth as untreated, 0 = no growth, -100 = all killed)
Conditions in all cases: 10 µM unless noted
SK-MEL-2 melanoma = tested on: SK-MEL-2 melanoma
EKVX NSCLC = tested on: EKVX NSCLC
SN12C renal = tested on: SN12C renal
UO-31 renal = tested on: UO-31 renal
TK-10 renal = tested on: TK-10 renal
ACHN renal = tested on: ACHN renal
CAKI-1 renal = tested on: CAKI-1 renal
A498 renal = tested on: A498 renal
CCRF-CEM leukemia = tested on: CCRF-CEM leukemia
MOLT-4 leukemia = tested on: MOLT-4 leukemia
RPMI-8226 leukemia = tested on: RPMI-8226 leukemia
OVCAR-8 ovarian = tested on: OVCAR-8 ovarian
OVCAR-5 ovarian = tested on: OVCAR-5 ovarian
OVCAR-4 ovarian = tested on: OVCAR-4 ovarian
SK-OV-3 ovarian = tested on: SK-OV-3 ovarian
IGROV1 ovarian = tested on: IGROV1 ovarian
OVCAR-3 ovarian = tested on: OVCAR-3 ovarian
HS 578T breast = tested on: HS 578T breast
NCI/ADR-RES ovarian = tested on: NCI/ADR-RES ovarian

Measured: growth

CC(C)(C)OC(=O)Nc1ccc2c(c1)C(NC(=O)Nc1cccc(C#N)c1)CC(C)(C)O2 (centres undefined)
inactive: SK-MEL-2 melanoma 36.3% | EKVX NSCLC 32.2% | SN12C renal 62.9% | UO-31 renal 40.8% | TK-10 renal 39.3% | ACHN renal 50.9% | CAKI-1 renal 39.2% | A498 renal 57.5% | CCRF-CEM leukemia 41.7% | MOLT-4 leukemia 17.1% | RPMI-8226 leukemia 22.3% | OVCAR-8 ovarian 45.6% | OVCAR-5 ovarian 87.6% | OVCAR-4 ovarian 38.6% | SK-OV-3 ovarian 58% | IGROV1 ovarian 46% | OVCAR-3 ovarian 48% | HS 578T breast 85.5% | NCI/ADR-RES ovarian 48%

Clc1cccc(Cl)c1C(Nc1nc2ccccc2s1)Nc1nc2ccccc2s1
inactive: SK-MEL-2 melanoma 76% | EKVX NSCLC 97.1% | SN12C renal 108% | UO-31 renal 75% | TK-10 renal 114% | ACHN renal 89.3% | CAKI-1 renal 108% | A498 renal 112% | CCRF-CEM leukemia 81.7% | MOLT-4 leukemia 89.5% | OVCAR-8 ovarian 108% | OVCAR-5 ovarian 90.3% | OVCAR-4 ovarian 84.6% | SK-OV-3 ovarian 94.2% | OVCAR-3 ovarian 114% | HS 578T breast 106% | NCI/ADR-RES ovarian 108%
active: RPMI-8226 leukemia 5.02% | IGROV1 ovarian -15.1%

Cc1ccc(C2SCC(=O)N2Cc2ccccc2)cc1 (centres undefined)
inactive: SK-MEL-2 melanoma 100% | EKVX NSCLC 89.5% | SN12C renal 94.8% | UO-31 renal 83.8% | TK-10 renal 99.5% | ACHN renal 100% | CAKI-1 renal 84.4% | A498 renal 109% | CCRF-CEM leukemia 79.2% | MOLT-4 leukemia 84% | RPMI-8226 leukemia 96.7% | OVCAR-8 ovarian 98.8% | OVCAR-5 ovarian 101% | OVCAR-4 ovarian 98.9% | SK-OV-3 ovarian 103% | IGROV1 ovarian 102% | OVCAR-3 ovarian 116% | HS 578T breast 103% | NCI/ADR-RES ovarian 103%

O=C(c1ccccc1)c1c(/C=C/c2ccc(Cl)cc2)nc2ccccc2c1/C=C/c1cccs1
inactive: SK-MEL-2 melanoma 103% | EKVX NSCLC 88.2% | SN12C renal 90.2% | UO-31 renal 82.9% | TK-10 renal 99% | ACHN renal 93.8% | CAKI-1 renal 81.2% | A498 renal 77.1% | CCRF-CEM leukemia 96.4% | MOLT-4 leukemia 94.2% | RPMI-8226 leukemia 94.6% | OVCAR-8 ovarian 98% | OVCAR-5 ovarian 98.1% | OVCAR-4 ovarian 96.3% | SK-OV-3 ovarian 97.2% | IGROV1 ovarian 94.1% | OVCAR-3 ovarian 95.4% | HS 578T breast 106% | NCI/ADR-RES ovarian 99.8%

CN(C)CCNc1nc2ccccc2c2c1c1c(n2Cc2ccccc2)-c2ccccc2C1=O
active: SK-MEL-2 melanoma -74.6% | EKVX NSCLC -87.8% | SN12C renal -89.1% | UO-31 renal -77.8% | TK-10 renal -80% | ACHN renal -98.4% | CAKI-1 renal -80.1% | A498 renal -96.4% | CCRF-CEM leukemia -60.6% | MOLT-4 leukemia -84.3% | RPMI-8226 leukemia -72.7% | OVCAR-8 ovarian -53% | OVCAR-5 ovarian -74.7% | OVCAR-4 ovarian -93.6% | SK-OV-3 ovarian -92.5% | IGROV1 ovarian -72.9% | OVCAR-3 ovarian -79.2% | HS 578T breast -90.4% | NCI/ADR-RES ovarian -72.6%

COc1cccc(-c2nc3sccn3c2/C=C/C(=O)c2ccc(C(F)(F)F)cc2)c1
inactive: SK-MEL-2 melanoma 79.1% | EKVX NSCLC 94.2% | SN12C renal 76.7% | UO-31 renal 56.3% | TK-10 renal 89.7% | ACHN renal 94.7% | CAKI-1 renal 84.7% | A498 renal 52.7% | CCRF-CEM leukemia 66.8% | MOLT-4 leukemia 48.5% | RPMI-8226 leukemia 46.5% | OVCAR-8 ovarian 81.1% | OVCAR-5 ovarian 92.5% | OVCAR-4 ovarian 92.9% | SK-OV-3 ovarian 77.3% | IGROV1 ovarian 92.8% | OVCAR-3 ovarian 78.9% | HS 578T breast 80% | NCI/ADR-RES ovarian 89.8%

CCc1c2c(nc3ccc(OC(=O)OCc4ccc(B5OC(C)(C)C(C)(C)O5)cc4)cc13)-c1cc3c(c(=O)n1C2)COC(=O)[C@]3(O)CC
active: SK-MEL-2 melanoma -30.5% | SN12C renal -4.2% | UO-31 renal -72.1% | TK-10 renal 0.26% | ACHN renal -53.6% | CAKI-1 renal -44.1% | A498 renal -65.1% | RPMI-8226 leukemia 8.86% | OVCAR-8 ovarian 0.492% | OVCAR-5 ovarian -16% | SK-OV-3 ovarian 3.1% | IGROV1 ovarian 6.81% | OVCAR-3 ovarian -17.5% | NCI/ADR-RES ovarian -0.875%
inactive: EKVX NSCLC 37.3% | CCRF-CEM leukemia 17.9% | MOLT-4 leukemia 20.3% | OVCAR-4 ovarian 11.1% | HS 578T breast 20.7%

COc1ccc(C(=O)Nn2c(NCC(=O)N3c4ccccc4Sc4ccccc43)nnc2-c2ccc(O)cc2)cc1
inactive: SK-MEL-2 melanoma 108% | EKVX NSCLC 108% | SN12C renal 94.7% | UO-31 renal 98.1% | TK-10 renal 109% | ACHN renal 103% | CAKI-1 renal 107% | A498 renal 90.2% | CCRF-CEM leukemia 110% | MOLT-4 leukemia 110% | RPMI-8226 leukemia 105% | OVCAR-8 ovarian 101% | OVCAR-5 ovarian 89.3% | OVCAR-4 ovarian 120% | SK-OV-3 ovarian 105% | IGROV1 ovarian 110% | OVCAR-3 ovarian 121% | HS 578T breast 106% | NCI/ADR-RES ovarian 97.8%

O=c1oc2ccccc2c(Cl)c1Cl
inactive: SK-MEL-2 melanoma 54.7% | EKVX NSCLC 106% | SN12C renal 17.9% | UO-31 renal 62.3% | TK-10 renal 94.3% | ACHN renal 80.7% | CAKI-1 renal 83.4% | A498 renal 112% | CCRF-CEM leukemia 18.9% | MOLT-4 leukemia 37.5% | RPMI-8226 leukemia 40.6% | OVCAR-8 ovarian 61% | OVCAR-5 ovarian 88.1% | OVCAR-4 ovarian 91.7% | SK-OV-3 ovarian 94.7% | IGROV1 ovarian 47.5% | OVCAR-3 ovarian 103% | HS 578T breast 85% | NCI/ADR-RES ovarian 86.4%

CCCCc1ccc(Nc2ccc(Nc3ccc(CCCC)cc3S(=O)(=O)O)c3c2C(=O)c2ccccc2C3=O)c(S(=O)(=O)O)c1
active: IGROV1 ovarian -16.9%
inactive: SK-MEL-2 melanoma 67.1% | EKVX NSCLC 83.3% | SN12C renal 91% | UO-31 renal 66.5% | TK-10 renal 114% | ACHN renal 94.5% | CAKI-1 renal 95.6% | A498 renal 119% | CCRF-CEM leukemia 80.9% | MOLT-4 leukemia 96.8% | RPMI-8226 leukemia 52% | OVCAR-8 ovarian 99.8% | OVCAR-5 ovarian 97.8% | OVCAR-4 ovarian 99.9% | SK-OV-3 ovarian 91.5% | OVCAR-3 ovarian 103% | HS 578T breast 102% | NCI/ADR-RES ovarian 107%

CCc1ccccc1-n1c(N)c(C#N)c(-c2ccc(N(C)C)cc2)c(C#N)c1=O
inactive: SK-MEL-2 melanoma 112% | EKVX NSCLC 90.4% | SN12C renal 96.8% | UO-31 renal 85.3% | TK-10 renal 99.6% | ACHN renal 94.8% | CAKI-1 renal 93.6% | A498 renal 94.2% | MOLT-4 leukemia 117% | RPMI-8226 leukemia 74.7% | OVCAR-8 ovarian 101% | OVCAR-5 ovarian 97% | OVCAR-4 ovarian 99% | SK-OV-3 ovarian 107% | IGROV1 ovarian 90.8% | OVCAR-3 ovarian 97% | HS 578T breast 92.2% | NCI/ADR-RES ovarian 94.8%
active: CCRF-CEM leukemia -30.8%

C#Cc1cccc(NC(=O)c2ccc(NC(=O)CCl)cc2)c1
inactive: SK-MEL-2 melanoma 31.3% [8.25 µM] | EKVX NSCLC 104% [8.25 µM] | A498 renal 65% [8.25 µM] | CCRF-CEM leukemia 12.1% [8.25 µM] | MOLT-4 leukemia 14% [8.25 µM] | OVCAR-5 ovarian 40% [8.25 µM] | OVCAR-4 ovarian 17.1% [8.25 µM] | SK-OV-3 ovarian 77.3% [8.25 µM] | HS 578T breast 38.2% [8.25 µM] | NCI/ADR-RES ovarian 11.1% [8.25 µM]
active: SN12C renal -78.4% [8.25 µM] | UO-31 renal -99.2% [8.25 µM] | TK-10 renal -63.2% [8.25 µM] | ACHN renal -98.2% [8.25 µM] | CAKI-1 renal 9.54% [8.25 µM] | RPMI-8226 leukemia 2.29% [8.25 µM] | OVCAR-8 ovarian -13.8% [8.25 µM] | IGROV1 ovarian -55.5% [8.25 µM] | OVCAR-3 ovarian -85.8% [8.25 µM]

O=c1[nH][n+](-c2ccc(Cl)cc2)no1
inactive: SK-MEL-2 melanoma 75.4% | EKVX NSCLC 60.6% | SN12C renal 73.5% | UO-31 renal 27% | TK-10 renal 70.8% | ACHN renal 40.7% | CAKI-1 renal 18.5% | A498 renal 82.6% | CCRF-CEM leukemia 55.3% | MOLT-4 leukemia 44.4% | RPMI-8226 leukemia 79.2% | OVCAR-8 ovarian 69.9% | OVCAR-5 ovarian 77% | OVCAR-4 ovarian 83.5% | SK-OV-3 ovarian 86.8% | IGROV1 ovarian 70.5% | OVCAR-3 ovarian 86.8% | HS 578T breast 98.5% | NCI/ADR-RES ovarian 79.9%

Cc1cc(=O)oc2c1ccc1oc(C#N)c(C)c12
active: CCRF-CEM leukemia 6.77%
inactive: SK-MEL-2 melanoma 115% | EKVX NSCLC 93.7% | SN12C renal 101% | UO-31 renal 94.7% | TK-10 renal 89.2% | ACHN renal 103% | CAKI-1 renal 106% | A498 renal 75.1% | MOLT-4 leukemia 102% | RPMI-8226 leukemia 88.9% | OVCAR-8 ovarian 99.5% | OVCAR-5 ovarian 92.4% | OVCAR-4 ovarian 93.1% | SK-OV-3 ovarian 107% | IGROV1 ovarian 106% | OVCAR-3 ovarian 98.6% | HS 578T breast 91.2% | NCI/ADR-RES ovarian 96.2%

COc1ccc(-c2nc3ccc4[nH]ncc4c3c3c2CCCC3)cc1B(O)O
inactive: SK-MEL-2 melanoma 56.1% | EKVX NSCLC 17.7% | SN12C renal 52% | UO-31 renal 33.7% | TK-10 renal 49.5% | ACHN renal 20.9% | CCRF-CEM leukemia 46.8% | MOLT-4 leukemia 48.8% | RPMI-8226 leukemia 47.6% | OVCAR-8 ovarian 56.4% | OVCAR-5 ovarian 90.5% | OVCAR-4 ovarian 74.8% | SK-OV-3 ovarian 14.4% | IGROV1 ovarian 35.6% | OVCAR-3 ovarian 94.8% | NCI/ADR-RES ovarian 71.2%
active: CAKI-1 renal -1.55% | A498 renal 8.27% | HS 578T breast 0.224%

NS(=O)(=O)c1ccc(-n2nc(C(=O)N/N=C\c3ccc(F)cc3)cc2-c2ccc(Cl)cc2)cc1
inactive: SK-MEL-2 melanoma 96.5% | EKVX NSCLC 75.1% | SN12C renal 90.7% | UO-31 renal 62.4% | TK-10 renal 136% | ACHN renal 90% | CAKI-1 renal 60.6% | A498 renal 68.5% | CCRF-CEM leukemia 103% | MOLT-4 leukemia 89.2% | RPMI-8226 leukemia 104% | OVCAR-8 ovarian 96.8% | OVCAR-5 ovarian 103% | OVCAR-4 ovarian 97.8% | SK-OV-3 ovarian 93.5% | IGROV1 ovarian 76.1% | OVCAR-3 ovarian 99.8% | HS 578T breast 86% | NCI/ADR-RES ovarian 106%
